High-throughput results (PubChem)
In the library only some 3% were active in any assay of this set; here they are far more common.
IP6K1 inhibitor: inhibitors of human IP6K1; Q92551; IP6K1 kinase, ADP-Glo luminescence, 2 h; active compounds read low; activity change, % (series mostly up to about 58 µM); hit rate 0.81% among 140,000; AID 1645851; in the data active = activity change below about -25%
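ADP-Glo luminescence measures ADP made by human IP6K1 during a 2 h RT reaction with ATP/IP6 (mix at 1.3 mM/130 uM); top library doses 57.5 and 19.1 uM final.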
HEK293 viab: reduces viability of HEK-293 SNCA reporter cells | HEK-293-SNCA-luc viability, GF-AFC fluorescence, 24 h | Potency, µM (series often up to 57.1 µM), usual class: cytotoxic | hit rate 0.12% among 150,000 | AID 1671193; note: nearly all actives have a fitted effect of over 30% in size
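HEK-293-SNCA-luc cells (1500/well) plated 24 h, then exposed 24 h to a dilution series; GF-AFC added 30 min at 37C, fluorescence 405/540 nm; normalised to medium-only and DMSO wells, Hill fit.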
SNCA expr inh: SNCA gene expression inhibition; HEK-293 SNCA-luciferase knock-in, luminescence, 24 h; Potency, µM (doses to about 57.2 µM), actives largely listed as inhibitors; hit rate 0.17% among 140,000; AID 1671194; note: nearly all actives have a fitted effect of over 45% in size
KDM5B inhibitor: inhibitors of human KDM5B histone demethylase | Q9UGL1 | KDM5B demethylase, FDH-coupled NADH fluorescence (FDH is formaldehyde dehydrogenase) | Potency, µM (top dose mostly 57.7 µM), hits mostly inhibitors | hit rate 2.6% among 220,000 | AID 1347165; note: nearly all actives have a fitted effect of over 70% in size
Target sequence (Q9UGL1 whole entry, looked up): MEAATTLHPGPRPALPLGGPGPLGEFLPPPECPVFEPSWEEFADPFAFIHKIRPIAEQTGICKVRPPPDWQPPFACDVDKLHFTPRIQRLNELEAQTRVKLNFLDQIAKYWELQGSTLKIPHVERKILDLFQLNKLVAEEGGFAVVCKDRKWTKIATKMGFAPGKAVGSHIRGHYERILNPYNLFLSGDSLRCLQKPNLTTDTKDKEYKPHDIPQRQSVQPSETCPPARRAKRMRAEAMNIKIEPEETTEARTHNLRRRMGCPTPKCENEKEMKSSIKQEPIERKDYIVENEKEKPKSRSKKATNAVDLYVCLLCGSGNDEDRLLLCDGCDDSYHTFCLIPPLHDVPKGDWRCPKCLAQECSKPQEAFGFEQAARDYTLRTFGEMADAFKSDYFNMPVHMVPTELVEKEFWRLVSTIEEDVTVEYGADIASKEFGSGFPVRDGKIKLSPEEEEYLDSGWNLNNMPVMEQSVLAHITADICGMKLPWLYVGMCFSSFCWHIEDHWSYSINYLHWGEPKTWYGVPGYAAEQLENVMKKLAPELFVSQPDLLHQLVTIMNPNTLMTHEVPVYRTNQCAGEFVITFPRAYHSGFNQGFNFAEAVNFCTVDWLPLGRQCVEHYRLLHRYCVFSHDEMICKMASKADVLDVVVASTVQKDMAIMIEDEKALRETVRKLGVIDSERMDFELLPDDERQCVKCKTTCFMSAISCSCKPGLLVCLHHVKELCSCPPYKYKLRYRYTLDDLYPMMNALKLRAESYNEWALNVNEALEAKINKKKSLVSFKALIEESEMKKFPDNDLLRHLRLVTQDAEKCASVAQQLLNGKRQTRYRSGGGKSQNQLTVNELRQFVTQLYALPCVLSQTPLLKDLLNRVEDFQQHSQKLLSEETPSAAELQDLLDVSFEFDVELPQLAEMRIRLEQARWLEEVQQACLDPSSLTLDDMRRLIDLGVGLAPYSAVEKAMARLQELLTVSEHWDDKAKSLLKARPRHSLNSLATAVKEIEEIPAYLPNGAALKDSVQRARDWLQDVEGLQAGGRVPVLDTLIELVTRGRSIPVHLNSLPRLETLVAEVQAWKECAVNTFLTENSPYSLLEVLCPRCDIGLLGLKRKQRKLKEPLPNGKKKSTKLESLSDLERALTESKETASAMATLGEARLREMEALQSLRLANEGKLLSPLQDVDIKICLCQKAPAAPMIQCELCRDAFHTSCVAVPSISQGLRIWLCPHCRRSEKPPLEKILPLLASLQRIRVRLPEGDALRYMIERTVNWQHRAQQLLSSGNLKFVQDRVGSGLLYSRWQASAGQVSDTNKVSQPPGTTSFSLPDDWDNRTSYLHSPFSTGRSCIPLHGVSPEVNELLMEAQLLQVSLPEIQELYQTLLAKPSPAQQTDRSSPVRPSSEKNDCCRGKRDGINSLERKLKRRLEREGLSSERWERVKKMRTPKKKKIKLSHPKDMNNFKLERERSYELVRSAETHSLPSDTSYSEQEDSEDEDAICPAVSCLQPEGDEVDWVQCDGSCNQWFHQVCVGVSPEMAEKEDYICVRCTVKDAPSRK
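Inhibition is measured as reduced NADH fluorescence generation from FDH coupling to formaldehyde release. Truncated KDM5BΔAP at 200 nM final acts on H3K4me3 peptide (12.5 µM in substrate mix) in pH 7.5 HEPES buffer with Tween-20, 30 min, room temperature.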
Each line names hits and unclear results; the compound was inactive in the other large screens. Unless noted, calls come from the whole dose curve; as a rule, active = well fitted curve in the direction sought with a large enough effect; inconclusive = small, poorly fitted or top-dose-only effect, or another doubt; inactive = no such curve, though single readings can be large; an effect the other way counts as inactive or inconclusive.

COc1cc2c(cc1Oc1ccccc1)NC(=O)C21CCN(c2ncccn2)CC1	KDM5B inhibitor inconclusive
C[C@H]1CN(CC[C@H](O)C2CCCCC2)CC[C@@]1(C)c1cccc(O)c1	none (no result: SNCA expr inh, KDM5B inhibitor)
Cc1ccccc1-c1ccc2n(c1=O)C[C@H]1C[C@@H]2CN(C(=O)Nc2cccc(F)c2)C1	KDM5B inhibitor inconclusive
COc1ncccc1-c1cnc2[nH]cc(CC(=O)N3CCN(C)CC3)c2c1	KDM5B inhibitor 35µM
Cc1ccccc1-c1ccc2n(c1=O)C[C@H]1C[C@@H]2CN(C(=O)CCC(=O)O)C1	KDM5B inhibitor inconclusive
COc1cc2c(cc1OC1CCCC1)NC(=O)C21CCN(C(=O)c2cccc(C#N)c2)CC1	none
COc1cc2c(cc1OCc1ccccc1)N(C(=O)c1cc3ccccc3[nH]1)CC21CCN(C)CC1	HEK293 viab inconclusive, SNCA expr inh inconclusive, KDM5B inhibitor inconclusive
CNc1ccc2oc(C[C@H]3O[C@@]4(CC[C@H]3C)O[C@H](C(C)C(=O)c3ccc[nH]3)[C@H](C)C[C@H]4C)nc2c1C(=O)O (stereo not given in full)	HEK293 viab 9.5µM (no result: SNCA expr inh, KDM5B inhibitor)
CN1CCN(C(=O)Cc2c[nH]c3ncc(-c4ccc(Cl)cc4)cc23)CC1	KDM5B inhibitor 32µM
COCCNC(=O)[C@H]1CN2CC[C@H]1C[C@@H]2Cn1cc(-c2ccc(C(C)(C)C)cc2)nn1	none
O=C(C1CCCCC1)N1C[C@@H]2C[C@H](C1)c1c(/C=C/c3ccc(Cl)cc3)ccc(=O)n1C2	KDM5B inhibitor 25µM
N#Cc1cccc(-c2ccc3n(c2=O)C[C@H]2C[C@@H]3CN(C(=O)c3ccc(F)cc3)C2)c1	KDM5B inhibitor 32µM
COc1cc2c(cc1OCc1ccncc1)NC(=O)C21CCN(c2ccccn2)CC1	KDM5B inhibitor 28µM
CN1C(=O)NC(=O)C2(Cc3c(ccc4ccccc34)N(C)C2)C1=O (stereo not given)	none (no result: IP6K1 inhibitor, HEK293 viab, SNCA expr inh)
COc1ccc(-c2cc([C@H]3CN4CC[C@H]3C[C@@H]4CNC(=O)C3CCC3)n(C)n2)cc1OC	none
COc1ccccc1NC(=O)Nc1ccc2n(c1=O)C[C@H]1C[C@@H]2CN(C2CCOCC2)C1	KDM5B inhibitor 16µM
CCOc1ccc(CN(CCc2ccc3c(c2)OCO3)Cc2ccc(C)cc2)cc1	KDM5B inhibitor inconclusive
COc1ccc(N2CC3CCC(C2)N3CC(F)(F)F)cn1	KDM5B inhibitor 56µM
COc1ccccc1NC(=O)N1C[C@@H]2C[C@H](C1)c1c(C3CCCCC3)ccc(=O)n1C2	none
CCN1Cc2ccccc2NC(=O)C12CCNC2 (stereo not given)	KDM5B inhibitor 56µM
O=c1c(-c2cccs2)ccc2n1C[C@H]1C[C@@H]2CN(Cc2cc3ccccc3o2)C1	KDM5B inhibitor 32µM
Cn1nc(C2CCCCC2)cc1[C@H]1CN2CC[C@H]1C[C@@H]2CNC(=O)N1CCOCC1	none
Cc1nc(-c2ccc(N(C)C)cc2)cc([C@H]2CN3CC[C@H]2C[C@@H]3COC(=O)Nc2ccccc2)n1	HEK293 viab inconclusive, SNCA expr inh inconclusive, KDM5B inhibitor inconclusive
O=C(NC1CCCCC1)N1C[C@@H]2C[C@H](C1)c1c(/C=C/c3ccc(Cl)cc3)ccc(=O)n1C2	none
CCOc1ccc(CN(CCc2ccc3c(c2)OCO3)Cc2cccc(Br)c2)cc1	IP6K1 inhibitor -57, KDM5B inhibitor inconclusive
O=C(Nc1ccc2n(c1=O)C[C@H]1C[C@@H]2CN(C(=O)NC2CCCCC2)C1)c1ccccn1	none
Cn1ccc2ccc(C(=O)N3CCC(C#N)(c4ccccc4)CC3)cc21	KDM5B inhibitor inconclusive
COCCC(=O)N1C[C@@H]2C[C@H](C1)c1ccc(-c3cccc(C(F)(F)F)c3)c(=O)n1C2	KDM5B inhibitor 40µM
C[C@@H](CN1CCC2(CC1)C(=O)NCN2c1cccc(F)c1)NC(=O)c1ccc(Br)cc1	none (no result: SNCA expr inh, KDM5B inhibitor)
Cc1ccccc1-c1ccc2n(c1=O)C[C@H]1C[C@@H]2CN(Cc2cccs2)C1	KDM5B inhibitor 32µM
Cc1cccc(NC(=O)N[C@H]2CN(C)c3ccccc3C(c3ccccc3)=N2)c1	none (no result: SNCA expr inh, KDM5B inhibitor)
O=C(NC1CCCCC1)N1C[C@@H]2C[C@H](C1)c1ccc(C3CCCCC3)c(=O)n1C2	KDM5B inhibitor 40µM
Cc1ccccc1-c1ccc2n(c1=O)C[C@H]1C[C@@H]2CN(C(=O)NC2CCCCC2)C1	KDM5B inhibitor 35µM
O=c1ccc(-c2cccs2)c2n1C[C@H]1C[C@@H]2CN(S(=O)(=O)c2cccs2)C1	KDM5B inhibitor 32µM
Cn1cc(-c2cnc3[nH]cc(CC(=O)N4CCN(Cc5ccccc5)CC4)c3c2)cn1	KDM5B inhibitor 28µM
CC(C)CCN1CCC(N2CCN(C(=O)Cc3ccccc3F)CC2)C1=O (stereo not given)	SNCA expr inh inconclusive
O=C(O)CSCC(=O)N1C[C@@H]2C[C@H](C1)c1ccc(-c3cccc(C(F)(F)F)c3)c(=O)n1C2	KDM5B inhibitor 32µM
O=C1NC2(CCN(Cc3ccccn3)C2)OCc2ccccc21 (stereo not given)	KDM5B inhibitor 40µM
Cc1sc2c(c1C)C(c1ccc(Cl)cc1)=NC(CC(=O)OC(C)(C)C)c1nnc(C)n1-2 (stereo not given)	none (no result: SNCA expr inh, KDM5B inhibitor)
c1cnc(N2CC[C@@]3(CCCNC3)C2)nc1	none (no result: IP6K1 inhibitor, KDM5B inhibitor)
O=c1ccc(-c2cccs2)c2n1C[C@H]1C[C@@H]2CN(S(=O)(=O)c2cccc(C(F)(F)F)c2)C1	none
O=c1c(C2CCCCC2)ccc2n1C[C@H]1C[C@@H]2CN(S(=O)(=O)c2ccccc2)C1	KDM5B inhibitor 32µM
c1cncc(OC[C@@H]2CCN2)c1	none (no result: SNCA expr inh, KDM5B inhibitor)
Cc1nc(-c2ccc(N(C)C)cc2)cc([C@H]2CN3CC[C@H]2C[C@@H]3CNC(=O)c2ccco2)n1	KDM5B inhibitor 25µM
Cc1noc(-c2ccc(N3CC4CC(C3)c3cccc(=O)n3C4)nc2)n1 (stereo not given)	KDM5B inhibitor 22µM
CNc1ccc2oc(C[C@H]3O[C@@]4(CC[C@H]3C)O[C@H]([C@H](C)C(=O)c3ccc[nH]3)[C@H](C)C[C@H]4C)nc2c1C(=O)O	HEK293 viab inconclusive, SNCA expr inh 28µM (no result: IP6K1 inhibitor, KDM5B inhibitor)
CCN1C[C@]2(COC)CC[C@H](O)[C@@]34C5C[C@@H]6[C@@H](OC)C[C@@](OC(C)=O)(C5[C@@H]6OC(C)=O)[C@H]([C@H](OC)C23)[C@@H]14 (stereo not given in full)	none (no result: SNCA expr inh, KDM5B inhibitor)
